Test results reported in PubChem BioAssay AID1069 (NMMLSC, 2008).
Active and inactive are the calls of the source.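 How the source made its calls: active means high combined rank on largest and smallest cell-count-weighted shift across three tests, rank score above 45, floors 50 and 25 (some results past the limit were not filed as active); inactive means the rest.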

Experiment: activators of LNCaP cell differentiation, retest, confirmation, side scatter shift, flow cytometry (AID 1069);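 further: LNCaP human prostate cancer cells in low-serum medium with charcoal-stripped FBS; percent of cells with raised granularity gated so DMSO controls show 10%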
Details: 4 d, stronger effect = higher value

Question: Which side scatter shift (at 100 µM) does the source give for `CCn1c(=O)cc(OCC(=O)N2CCN(Cc3ccc4c(c3)OCO4)CC2)c2ccccc21` here?
Answer: Its side scatter shift is 0% (inactive).

Question: What about the side scatter shift (side scatter shift, at 10 µM) of the same compound?
Answer: Its side scatter shift is 3.6%.

Question: What does the source list for `CCn1c(=O)cc(OCC(=O)N2CCC3(CC2)OCCO3)c2ccccc21`?
Answer: side scatter shift (at 100 µM): 6.7% (inactive); side scatter shift (side scatter shift, at 10 µM): 1.7%

Question: Which side scatter shift (at 100 µM) does the source give for `Cc1cc(OCC(=O)O)c2c3c(c(=O)oc2c1)CCCC3` here?
Answer: Its side scatter shift is 5.1% (inactive).

Question: What about the side scatter shift (side scatter shift, at 10 µM) of the same compound?
Answer: Its side scatter shift is 5.9%.

Question: Which results are given for `Cc1ccc2c(c1)[C@@H]1CN(C)CC[C@@H]1N2C(=O)Nc1cccc(C(F)(F)F)c1`?
Answer: side scatter shift (at 100 µM): 23.1% (inactive); side scatter shift (side scatter shift, at 10 µM): 10.6%

Question: For `Cc1nc2ccccc2c(=O)n1-c1ccc(F)cc1`, which side scatter shift (at 100 µM) is on record?
Answer: Its side scatter shift is 8.9% (inactive).

Question: What about the side scatter shift (side scatter shift, at 10 µM) of the same compound?
Answer: Its side scatter shift is 3.5%.

Question: Which results are given for `Cc1ccc(Cn2c(C)c3cnn(CC(=O)N4CCC5(CC4)OCCO5)c(=O)c3c2C)cc1`?
Answer: side scatter shift (at 100 µM): 9.1% (inactive); side scatter shift (side scatter shift, at 10 µM): 3.35%

Question: What does the source list for `C[C@H]1CCC/C=C/C2C[C@H](O)CC2[C@H](O)/C=C/C(=O)O1` (stereo not given in full)?
Answer: side scatter shift (at 100 µM): 8.7% (inactive); side scatter shift (side scatter shift, at 10 µM): 9.7%

Question: For `CCOc1ccc(C2SCC(=O)Nc3c2c(=O)[nH]n3C2CCCCCC2)cc1` (stereo not given), which side scatter shift (at 100 µM) is on record?
Answer: Its side scatter shift is 22.2% (inactive).

Question: And the side scatter shift (side scatter shift, at 10 µM)?
Answer: The side scatter shift was 10.5%.

Question: Which side scatter shift (at 100 µM) does the source give for `O=C(COc1ccc2ccccc2c1)N1CCN(C2CCN(Cc3ccccc3)CC2)CC1` here?
Answer: The side scatter shift was 54.3% (inactive).

Question: What about the side scatter shift (side scatter shift, at 10 µM) of the same compound?
Answer: The side scatter shift was 5.8%.

Question: Which side scatter shift (at 100 µM) does the source give for `Clc1ccc(COC(Cn2ccnc2)c2ccc(Cl)cc2Cl)cc1` (stereo not given) here?
Answer: The side scatter shift was 18.2% (inactive).

Question: What about the side scatter shift (side scatter shift, at 10 µM) of the same compound?
Answer: Its side scatter shift is 2.85%.
